Screening results (PubChem BioAssay)
IL-1B inflam inh: inflammasome signaling inhibition, IL-1 beta readout; THP-1 LPS/ATP IL-1B secretion, AlphaLISA, 16 h; hits give low values; activity change, % at 57.5 µM; 4.7% of 360,000 active; in the data active means activity change below about -50%; inconclusive means mostly about -30% to -49%; further: on the % scale 0 is the no-effect control and ±100 the full control effect
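Secreted IL-1B measured by AlphaLISA bead assay after 16 h compound exposure of THP-1 cells; compounds (final up to 57.5 uM) added 1 h before LPS (250 ng/mL) and ATP (1.25 mM) stimulation; lower signal means less secretion.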
TDP1 inh: inhibitors of human tyrosyl-DNA phosphodiesterase TDP1 | Q9NUW8 | AID 485290 | recombinant TDP1, AlphaScreen DNA substrate cleavage | Potency, µM (series often up to 130 µM), inactives show at the highest dose activity change, negative = inhibition, most hits filed as inhibitors | 0.28% of 350,000 active; further: potency means the concentration at half of the fitted maximal effect; on the % scale 0 is the no-effect control and ±100 the full control effect; nearly all actives have a fitted effect of over 40% in size
Target sequence (Q9NUW8 whole entry, looked up): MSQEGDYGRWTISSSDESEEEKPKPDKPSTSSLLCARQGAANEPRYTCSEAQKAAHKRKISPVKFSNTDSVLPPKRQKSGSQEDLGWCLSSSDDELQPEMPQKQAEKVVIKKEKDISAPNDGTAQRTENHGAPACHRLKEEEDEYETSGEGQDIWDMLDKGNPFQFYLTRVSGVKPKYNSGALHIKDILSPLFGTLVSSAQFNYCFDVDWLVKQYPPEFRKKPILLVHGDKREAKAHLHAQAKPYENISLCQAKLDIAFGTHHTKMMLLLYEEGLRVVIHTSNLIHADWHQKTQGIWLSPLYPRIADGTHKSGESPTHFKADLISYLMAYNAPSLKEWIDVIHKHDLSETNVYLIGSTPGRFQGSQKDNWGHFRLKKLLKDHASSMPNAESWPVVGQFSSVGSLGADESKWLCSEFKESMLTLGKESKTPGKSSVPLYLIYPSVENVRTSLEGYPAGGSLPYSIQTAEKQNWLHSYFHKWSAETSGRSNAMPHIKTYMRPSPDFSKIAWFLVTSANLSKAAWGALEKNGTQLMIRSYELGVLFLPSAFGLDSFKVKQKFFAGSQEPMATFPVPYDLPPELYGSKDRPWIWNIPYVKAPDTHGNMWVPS
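AlphaScreen read-out: signal falls as enzyme removes the 3' tyrosine-FITC from a 5'-biotinylated DNA oligo (15 nM, 5 min, RT). Enzyme was E. coli-made recombinant Tdp1 at 1 nM, exposed to compound for 15 min beforehand; beads 10 ug/ml, 10 min.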
DT40 TDP1 CPT: growth inhibition of DT40 Tdp1-/-;hTDP1 cells with camptothecin (screen for TDP1 inhibitors); chicken DT40 Tdp1-/-;hTDP1 cells + 20 nM CPT, ATP luminescence, 48 h; Potency, µM (top dose mostly 46.2 µM), for inactives: at the top dose activity change, negative = growth inhibition, actives largely listed as inhibitors; AID 686979; 12% of 420,000 active; further: potency means the concentration at half of the fitted maximal effect; on the % scale 0 is the no-effect control and ±100 the full control effect; nearly all actives have a fitted effect of over 55% in size
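Chicken DT40 Tdp1-/- cells stably complemented with human TDP1 were seeded at 400 cells/well in medium containing 20 nM camptothecin, exposed to pin-transferred compounds, and grown at 37 °C for at least 48 hr. Viability was read as ATP luminescence.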
HepG2 tox: counter-screen for TGF-b inhibitors: cytotoxicity in HepG2 cells; HepG2 CAGA-GFP viability, ATP luminescence, 18 h; Potency, µM (titrated, usually from 46.1 µM), for the others: at the highest dose activity change, negative = cytotoxicity, hits mostly cytotoxic; 0.76% of 410,000 active; AID 588856; further: potency means the concentration at half of the fitted maximal effect
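HepG2 CAGA-GFP cells (1000/well, DMEM with 1% FBS) received compound, then TGF-beta at 500 pg/mL final, and were incubated 18 hours at 37 degrees C. Viability was read by CellTiter-Glo luminescence. Media-only wells were set as complete cell-killing and DMSO as no toxicity.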
DT40 TDP1 no CPT: qHTS for Inhibitors of human tyrosyl-DNA phosphodiesterase 1 (TDP1): qHTS in cells in absence of CPT; DT40 Tdp1-/- hTDP1 cells, no CPT, ATP luminescence, 48 h; Potency, µM (doses to about 46.2 µM), without a hit: at the top dose activity change, negative = growth inhibition, most hits filed as inhibitors; 15% of 420,000 active; AID 686978, 2013; further: potency means the concentration at half of the fitted maximal effect; on the % scale 0 is the no-effect control and ±100 the full control effect; nearly all actives have a fitted effect of over 55% in size
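Readout: luminescence from CellTiter-Glo after 30 min in the dark at RT. Cells: DT40 Tdp1-/- with stable hTDP1, 400/well. Exposure: compounds alone, ≥48 hr, 37 °C.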
TGFb inhibitor: TGF-b pathway inhibition; Potency, µM (top dose mostly 46.1 µM), inactives show top-dose activity, negative = inhibition, usual class: inhibitors; 1.2% of 410,000 active; HepG2 CAGA-GFP TGF-b/SMAD3 reporter, GFP fluorescence, 18 h; TGF-beta stimulated, 500 pg/mL final; further: potency means the concentration at half of the fitted maximal effect; on the % scale 0 is the no-effect control and ±100 the full control effect; nearly all actives have a fitted effect of over 65% in size
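Inhibition was scored as loss of TGF-beta-induced (500 pg/mL final, 18 hours, 37 degrees C) GFP in HEPG2 cells carrying a CAGA-GFP reporter, in DMEM with 1% FBS. Well GFP was summed per cell; Activity was normalised to unstimulated and stimulated DMSO wells, then concentration-response fitting.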
* = called active by the depositor; i = inactive; ? = inconclusive; . = not tested or not shown; ! = not active in a repeat; [ ] = another dose, or the depositor's remark. Only some compounds are listed: those with a hit (about 19% of all), similar ones and a draw of the others. Unless noted, the call rests on the fitted dose curve; in most records, active means well fitted curve in the direction sought with a large enough effect; inconclusive means small, poorly fitted or top-dose-only effect, or another doubt; inactive means no such curve, though single readings can be large; an effect the other way counts as inactive or inconclusive.

SMILES	IL-1B inflam inh	TDP1 inh	DT40 TDP1 CPT	HepG2 tox	DT40 TDP1 no CPT	TGFb inhibitor
Clc1ccc(COC(Cn2ccnc2)c2ccc(Cl)cc2Cl)c(Cl)c1 (stereo not drawn)	?	11%	18µM*!	16µM*!	15µM*	?
O=c1c2ccccc2nc(N2CCCC2)n1-c1ccc(Cl)cc1	25	0%	21µM*	-24%	16µM*	-23%
COC(=O)C1=C(c2cccc(NC(C)=O)c2)C[C@@H]2CC[C@H]1N2C	4	-1%	-1%	0%	-7%	4%
CCOc1ccc(-c2cc(C)[n+](CCc3ccc(OC)c(OC)c3)c(-c3ccc(OCC)cc3)c2)cc1	-109*	.	0.82µM*	-35%	1.2µM*	?
O=C(Nc1cccc(F)c1)N1CC2(CCN(C(=O)Oc3ccccc3)CC2)C1	.	.	9%	.	?	.
Cc1ccccc1S(=O)(=O)N1C[C@H]2[C@H]3C(=O)N(C4CCCCC4)C(=O)[C@H]3CC(=O)[C@H]2[C@@H]1c1ccc(Cl)cc1	?	.	?	-22%	?	?
COc1ccc2ccccc2c1CNCCc1ccccc1	-55*	.	23µM*	-61%	?	-10%
C[CH2][Hg][S]c1ccccc1C(=O)O	-112*	15%	0.41µM*	2.5µM*	0.58µM*	4.5µM*
COc1ccc(OC)c(C[C@H](C)N)c1	.	.	-30%[92.5 µM]	.	-27%[92.5 µM]	.
O=C1NC(=O)N(c2ccccc2)C(=O)/C1=C/c1coc2ccc(O)cc2c1=O	-20	.	23µM*	-24%	15µM*	?
COC(=O)[C@]1(C)CC[C@@]2(C)CC[C@@]3(C)C4=CCc5c(cc(O)c(O)c5C)[C@]4(C)CC[C@@]3(C)C2C1 (stereo partly drawn)	.	-9%	4.6µM*	.	1.8µM*	.
O=C(Oc1ccc([N+](=O)[O-])cc1)N1CCN(/[N+]([O-])=N/Oc2ccc([N+](=O)[O-])cc2[N+](=O)[O-])CC1	.	.	.	-107%	.	?
O=Cc1cn(CCCOc2ccccc2)c2ccccc12	-14	1%	?	-23%	?	?
Cc1cc(=O)oc2cc3c(cc12)CCCN3	11	.	2%	-4%	-17%	14%
COc1ccccc1OCCCn1cc(C=O)c2ccccc21	?	4%	?	-12%	21µM*	?
COC(=O)C1=C(c2ccccc2)C[C@@H]2CC[C@H]1N2C(=O)NCCO	9	.	13%	-3%	0%	?
Cc1ccc(Cn2nnnc2CN2CCC(n3nnc4cc(C(F)(F)F)ccc43)CC2)cc1	?	5%	?	-27%	21µM*	-4%
COC(=O)C1=C(c2ccccc2OCc2ccccc2)C[C@@H]2CC[C@H]1N2C(=O)NCc1ccc([N+](=O)[O-])cc1	-53*	2%	23µM*	-28%	?	-29%
COc1ccccc1CCNC(=O)CCn1c(=O)oc2ccccc21	-12	0%	7%	0%	7%	-9%
O=C1Nc2ccccc2Sc2ccccc21	-13	0%	-5%	-14%	-8%	-5%
CC(C)Cc1nc2cccnc2n1C1CCNCC1	.	1%	-28%	-8%	-14%	-24%
O=C(C[N+]12CCC(CC1)C(C(O)(c1ccccc1)c1ccccc1)C2)c1ccc(Br)cc1 (stereo not drawn)	-59*	5%	15µM*	-12%	7.3µM*	-9%
COC(=O)C1=C(c2ccc(OC(F)(F)F)cc2)C[C@@H]2CC[C@H]1N2C(=O)NC1Cc2ccccc2C1	-23	0%	23µM*	-4%	?	?
CCOC(=O)C(NC(=O)C(Cc1ccc(N(CCCl)CCCl)cc1)NC(C)=O)C(C)C (stereo not drawn)	3	-1%	1%	14%	6%	-4%
O=C(O)C(F)(F)S(=O)(=O)O	55	4%	1%	1%	-12%	-5%
SMILES	IL-1B inflam inh	TDP1 inh	DT40 TDP1 CPT	HepG2 tox	DT40 TDP1 no CPT	TGFb inhibitor
C[C@H](CO)N1C[C@H](C)[C@H](CN(C)C(=O)N[C@H](C)c2ccccc2)OCc2ccccc2-c2c(n(C)c3ccccc23)C1=O	-5	.	23µM*	-24%	16µM*	-10%
Cn1cccc1/C=C1\C(=O)NC(=O)N(CCC2=CCCCC2)C1=O	33	5%	16µM*	0%	13µM*	14%
Nc1cc(Cl)cc(C(=O)O)c1Cl	8	0%	20%	-20%	-12%	-8%
O=C(/C=C/c1ccccc1)c1c(O)n(CCc2ccccc2)c(=O)[nH]c1=O	-23	2%	5.2µM*	2%	2.6µM*	2%
Cc1ccc(C(O)P(=O)(OCCC(C)C)c2ccc(N(C)C)cc2)cc1 (stereo not drawn)	-16	.	?	-40%	-17%	?
O=C(CN1CC=C(c2ccccc2)CC1)Nc1cc(Cl)ccc1Cl	i	1%	?	-11%	16µM*	13µM*
CCc1ccc(C2C(C(=O)Nc3ccccc3OC)=C(C)Nc3nc(SCc4ccccc4)nn32)cc1 (stereo not drawn)	.	3%	4.1µM*	-17%	3.7µM*	-15%
O=S(=O)(c1ccc(Cl)cc1)N1Cc2cc(Br)ccc2-n2nncc2C1	6	.	21µM*	-15%	23µM*	?
Cc1oc2ccc(OC(=O)N3CCOCC3)cc2c1C(=O)OC(C)C	1	0%	?	-17%	26µM*	20%
Fc1ccc2c(c1)nnn2C1CCN(Cc2nnnn2C2CCCCC2)CC1	-9	-3%	-4%	6%	-20%	-6%
OC(CNCCc1c[nH]c2ccccc12)c1ccccc1 (stereo not drawn)	-57*	12%	-12%	-1%	-14%	11%
CCC1(C2=NCCN2)Cc2ccccc2O1 (stereo not drawn)	7	7%[56.1 µM]	4.7µM*!	-2%	4.7µM*!	-9%
CCOc1ccc2nc(N=Nc3c(O)[nH]c(=S)[nH]c3=O)sc2c1	29	-4%	-26%	5%	?	10%
C[N+](C)(N)CCOC(=O)C(O)(c1ccccc1)C1CCCCC1 (stereo not drawn)	-13	.	-1%	23%	-3%	1%
Cc1ccc(NC(=O)C2CCCN2S(=O)(=O)c2ccc3c(c2)CCCC(=O)N3)cc1Cl (stereo not drawn)	.	3%	16µM*	-8%	?	?
